Drawing on PubChem BioAssay (NCATS), this text covers Potency for 37 molecules.

Records with an inconclusive call do not appear. A call without a number means that no potency is given here. Activity calls are given as the source filed them. Calls come from the whole dose curve; as a rule, active = well fitted inhibition curve with a large enough effect; inconclusive = small, poorly fitted or top-dose-only effect; inactive = flat fitted curve, though single readings scatter. Where a SMILES comes first, the peptide text is derived from it. [ ]: non-standard residue; d: D form. pGlu = O=C1CC[C@@H](C(=O)O)N1; Thz = O=C(O)[C@@H]1CSCN1
Potency is the fitted concentration of half-maximal effect.

Chain of Luciferin 4-monooxygenase (Photinus pyralis) (P08659 whole entry, looked up): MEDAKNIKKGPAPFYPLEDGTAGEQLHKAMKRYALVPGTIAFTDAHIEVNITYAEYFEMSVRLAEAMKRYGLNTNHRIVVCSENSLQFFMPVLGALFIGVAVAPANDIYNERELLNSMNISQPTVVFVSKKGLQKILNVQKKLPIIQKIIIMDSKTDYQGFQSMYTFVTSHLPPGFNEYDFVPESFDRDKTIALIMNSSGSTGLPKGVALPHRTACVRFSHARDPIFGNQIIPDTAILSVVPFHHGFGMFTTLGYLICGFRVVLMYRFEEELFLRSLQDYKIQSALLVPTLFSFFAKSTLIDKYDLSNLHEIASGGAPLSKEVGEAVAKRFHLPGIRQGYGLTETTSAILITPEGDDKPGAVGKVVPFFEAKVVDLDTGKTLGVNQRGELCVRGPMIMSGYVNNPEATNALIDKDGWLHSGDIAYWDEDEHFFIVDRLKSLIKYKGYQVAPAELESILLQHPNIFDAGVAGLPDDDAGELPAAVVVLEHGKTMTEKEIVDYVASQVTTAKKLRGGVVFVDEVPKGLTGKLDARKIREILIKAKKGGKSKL

For the test, the target named is Luciferin 4-monooxygenase (Photinus pyralis) (UniProt P08659). The test can be described thus: Biochemical firefly luciferase enzyme assay for NPC (AID 624030). Note: nearly all actives have a fitted effect of over 70% in size. The settings on record: purified P. pyralis luciferase, luminescence, 5 min; series mostly up to 58.6 µM. In short, it runs like this:
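Direct inhibition of firefly luciferase enzyme (10 nM final, 50 mM Tris Acetate) assessed by luminescence within 5 minutes. Percent activity scaled between DMSO and PTC124 positive control, with concentration-effect curves classified by fit quality and response.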
Take `CCCCC[C@H](O)/C=C/[C@@H]1[C@@H](C/C=C\CCCC(=O)O)[C@@H](O)C[C@H]1O`: the Potency result was “inactive”. To `COc1cc(/C=C/C(=O)N2CCN(CC(=O)N3CCCC3)CC2)cc(OC)c1OC` belongs “inactive”.

On to `CO[C@@]1(NC(=O)Cc2cccs2)C(=O)N2C(C(=O)O)=C(COC(N)=O)CS[C@@H]21`, for which the Potency result was “inactive”. Turning to `Cc1c(N)c(=O)n(-c2ccccc2)n1C`, the Potency result is “inactive”. On to `CC1(C)S[C@@H]2[C@H](NC(=O)[C@H](NC(=O)N3CCN(S(C)(=O)=O)C3=O)c3ccccc3)C(=O)N2[C@H]1C(=O)O`, for which the Potency result was “inactive”. For the molecule `N=c1ccn2c(n1)O[C@H]1[C@H](O)[C@@H](CO)O[C@H]12`, the Potency entry is “inactive”. To `Nc1ccc(C(=O)O)c(O)c1` belongs “inactive”. To `CC(C)OC(=O)c1cc(C(=O)OC(C)C)cc([N+](=O)[O-])c1` belongs “inactive”; to `Cc1ccc(O)c(-n2nc3ccccc3n2)c1`, 2.87 µM (active); to `COc1cc2c3cc1Oc1cc(ccc1O)C[C@@H]1c4c(cc(OC)c(O)c4Oc4ccc(cc4)C[C@@H]3N(C)CC2)CC[N+]1(C)C`, “inactive”. The result for `Oc1c(Br)cc(Br)c2cccnc12` reads “inactive”; that for `CC1(C)[C@@H](O)CC[C@]2(C)[C@H]3C(=O)C=C4[C@@H]5C[C@@](C)(C(=O)O)CC[C@]5(C)CC[C@@]4(C)[C@]3(C)CC[C@@H]12`, “inactive”; that for `CCOC(=O)c1ccccc1O`, “inactive”. Take `Cc1ccccc1CNc1ncnc2c1ncn2C1OC(CO)C(O)C1O` (configuration not stated): the Potency result is “inactive”.

Turning to `O=C1CN(/N=C/c2ccc(-c3ccc([N+](=O)[O-])cc3)o2)C(=O)N1`, the Potency result is “inactive”. To `[O-][n+]1ccccc1SSc1cccc[n+]1[O-]` belongs 2.56 µM (active); to `NC(=O)C(c1ccccc1)(c1ccccc1)[C@@H]1CCN(CCc2ccc3c(c2)CCO3)C1`, “inactive”. `CCC1C(=O)OCC1Cc1cncn1C` (configuration not stated): the Potency result was “inactive”. The result for `CC(=O)c1ccc(OCC(=O)N2CCCCC2)cc1` reads “inactive”; that for `Cc1[nH]cnc1CN1CCc2c(c3ccccc3n2C)C1=O`, “inactive”.

Consider `CCCCCCOc1ccccc1C(N)=O`, for which the Potency entry is “inactive”.

Regarding `C[S+](CC[C@H](N)C(=O)O)C[C@H]1O[C@@H](n2cnc3c(N)ncnc32)[C@H](O)[C@@H]1O` (some centres not stated), the Potency entry was “inactive”. On to `C=CC(N)CCC(=O)O` (configuration not stated), for which the Potency result is “inactive”.

In the case of `N=C(N)N`, the Potency entry is “inactive”. For the molecule `C=C(Nc1ccc(OCC)cc1)Nc1ccc(OCC)cc1`, the Potency entry was “inactive”. For the molecule `C=CCN1C(=O)C(CC(C)C)NC1=S` (configuration not stated), the Potency entry is “inactive”. The result for `Clc1ccccc1-c1nc(-c2ccncc2)no1` reads 3.61 µM (active); that for `CC1(C)C[C@@H]1C(=O)N/C(=C\CCCCSC[C@H](N)C(=O)O)C(=O)O`, “inactive”. To `O=C1CC[C@@H](C(=O)N2CSC[C@H]2C(=O)O)N1` ([pGlu]-[Thz]-OH) belongs “inactive”; to `O=C(O)COc1ccc(C(=O)c2cccs2)c(Cl)c1Cl`, “inactive”. `CC(N)C(=O)OC(C)(C)Cc1ccc(Cl)cc1` (configuration not stated): the Potency result is “inactive”.

Turning to `O=C(O)[C@H](CC(=O)N1C[C@H]2CCCC[C@H]2C1)Cc1ccccc1`, the Potency result is “inactive”. To `CCCCCC[C@@H](O)C/C=C\CCCCCCCC(=O)O` belongs “inactive”; to `COC(=O)C1=C(C)NC(C)=C(C(=O)OCC(C)=O)C1c1ccccc1[N+](=O)[O-]` (configuration not stated), “inactive”; to `Cc1cc(O)c2ccccc2c1O`, “inactive”. The result for `COc1ccc(/C=C/C(=O)Nc2ccccc2C(=O)O)cc1OC` reads 0.181 µM (active); that for `O=C(O)Cc1ccc(-c2ccccc2)cc1`, “inactive”.
